Data: PubChem BioAssay AID485346 (Sanford-Burnham Center for Chemical Genomics, 2010)
Screen size: about 330,000 compounds; about 10,000 (3%) were called active.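 How the source made its calls: active means inhibition of at least 50% at 8 µM in the primary screen; inactive means the rest.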 The sample as a whole holds a higher share of actives than the screen did.

What follows are compounds tested against Protein Mdm4 (Homo sapiens) + E3 ubiquitin-protein ligase Mdm2 (Homo sapiens) (UniProt O15151+Q00987) (assay: inhibitors of human Mdm2-MdmX association, primary screen, cell-based, luminescence, split luciferase, SaOS-2, uHTS (AID 485346)). Conditions: SaOS-2 split-luciferase Mdm2/MdmX complementation, at 8 µM, active compounds read high.
Protein Mdm4 (Homo sapiens) + E3 ubiquitin-protein ligase Mdm2 (Homo sapiens), sequence (O15151 whole entry, looked up): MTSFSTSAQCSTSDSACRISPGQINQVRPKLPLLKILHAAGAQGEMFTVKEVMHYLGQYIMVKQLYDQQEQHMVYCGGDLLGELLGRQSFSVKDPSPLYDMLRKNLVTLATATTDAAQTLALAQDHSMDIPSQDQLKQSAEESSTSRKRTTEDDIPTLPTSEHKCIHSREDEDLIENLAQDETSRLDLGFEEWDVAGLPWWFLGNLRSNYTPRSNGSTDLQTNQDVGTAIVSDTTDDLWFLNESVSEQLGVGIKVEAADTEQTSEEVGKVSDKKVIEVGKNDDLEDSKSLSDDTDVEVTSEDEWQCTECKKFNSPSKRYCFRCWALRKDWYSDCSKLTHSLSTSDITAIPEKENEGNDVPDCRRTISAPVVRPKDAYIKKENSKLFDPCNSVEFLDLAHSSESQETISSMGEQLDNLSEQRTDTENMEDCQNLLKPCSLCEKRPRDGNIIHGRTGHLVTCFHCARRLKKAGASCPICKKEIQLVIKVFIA
Protein Mdm4 (Homo sapiens) + E3 ubiquitin-protein ligase Mdm2 (Homo sapiens), sequence (Q00987 whole entry, looked up): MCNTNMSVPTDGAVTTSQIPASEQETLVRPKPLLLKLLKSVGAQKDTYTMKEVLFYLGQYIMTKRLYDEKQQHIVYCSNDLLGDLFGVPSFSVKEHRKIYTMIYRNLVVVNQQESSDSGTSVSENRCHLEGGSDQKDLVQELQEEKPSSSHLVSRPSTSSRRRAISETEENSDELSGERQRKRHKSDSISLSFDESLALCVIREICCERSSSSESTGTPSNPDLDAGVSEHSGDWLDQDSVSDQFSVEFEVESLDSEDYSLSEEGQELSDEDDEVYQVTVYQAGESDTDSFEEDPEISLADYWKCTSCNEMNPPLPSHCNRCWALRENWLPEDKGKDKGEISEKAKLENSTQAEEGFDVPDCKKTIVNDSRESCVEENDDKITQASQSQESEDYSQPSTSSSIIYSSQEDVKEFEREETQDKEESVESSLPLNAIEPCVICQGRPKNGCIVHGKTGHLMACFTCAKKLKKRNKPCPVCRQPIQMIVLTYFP

Compound	inhibition
N#Cc1c(N)sc2c1CCN(C(=O)OCc1ccccc1)C2	17.8% (inactive)
NC(=O)c1ccc(Nc2ccc3nonc3c2[N+](=O)[O-])cc1	19.2% (inactive)
Oc1c(CN2CCCC2)cc(COCc2ccccc2)c2cccnc12	75.7% (active)
CCCn1c(C)cc(-c2csc(NC(=O)CCc3nc4ccccc4c(=O)[nH]3)n2)c1C	13.7% (inactive)
Cc1ccc(-c2nn(-c3ccccc3)cc2/C=C2\SC(=S)N(CCCCCC(=O)O)C2=O)o1	34% (inactive)
COc1cc(C(=O)NCc2nnc(SCC(=O)c3ccc(Cl)cc3)o2)cc(OC)c1OC	6.35% (inactive)
CSc1nsc(NC(=O)Nc2ccccc2)n1	-31.4% (inactive)
CC(=O)Nc1c2c(nn1-c1cccc(C)c1)CSC2	18% (inactive)
CCNC(=O)COC(=O)/C=C/c1c(C)nn(Cc2cccc(OC)c2)c1Cl	11.4% (inactive)
COc1ccccc1C1=CC(=O)C[C@H](c2ccc(F)cc2)C1	-0.761% (inactive)
CC1CCN(C(=O)CCc2nnc3ccc(NCc4ccco4)nn23)CC1	22.2% (inactive)
O=S1(=O)CCO[C@H]2Cc3ccccc3[C@H]2N1Cc1ccccc1	-0.566% (inactive)
Nc1nonc1-n1nnc(C(=O)N/N=C\c2ccncc2)c1CN1CCCCC1	3.58% (inactive)
COn1c(=O)c(=O)n(OC)c2ccccc21	-14.5% (inactive)
C[C@@H](O)c1nc2ccccc2n1N	-21.5% (inactive)
O=C(CN1C(=O)CCS(=O)(=O)c2ccccc21)NCc1ccc(F)cc1	13.2% (inactive)
COc1cccc(NC(=O)CCc2nnc3ccc(N4CCC(C)CC4)nn23)c1	6.23% (inactive)
Cc1cccc(NC(=O)CSC(N)=O)c1C	2.96% (inactive)
O=C(/C=C/c1ccccc1)Nc1nnc(SCC(=O)c2ccc3ccccc3c2)s1	69.7% (active)
CC1CCN(C(=O)c2ccc(S(=O)(=O)Cc3cc(F)ccc3F)c([N+](=O)[O-])c2)CC1	68.4% (active)
C/C(=N\NC(=O)c1ccoc1C)c1ccccc1O	49.2% (inactive)

Compound	inhibition
C[C@H](CO)N1C[C@H](C)[C@@H](CN(C)S(=O)(=O)c2ccc(F)cc2)Oc2ccc(NC(=O)CCC(F)(F)F)cc2C1=O	-5.06% (inactive)
CCOc1ccc(C2c3[nH]c4ccccc4c3CCN2Cc2cn(CC)nc2C)cc1 (stereo not drawn)	12.1% (inactive)
O=C(NCC1CCCO1)c1ccc2ccccc2n1 (stereo not drawn)	-19.2% (inactive)
CCN(CC)c1ccc(/C=N/NC(=O)c2cnccn2)c(O)c1	72.8% (active)
CCSc1nnc(NC(=O)c2ccc(C)cc2)s1	-64.2% (inactive)
COc1ccc(CCNC(=O)COC(=O)c2ncc(Cl)c(Cl)c2Cl)cc1OC	8.42% (inactive)
c1csc(-c2nnc(COc3ccc4c(c3)OCO4)o2)c1	-40.3% (inactive)
COc1cccc(-c2nnc(NC(=O)c3ccc(S(=O)(=O)N(CC(C)C)CC(C)C)cc3)o2)c1	72.2% (active)
COC(=O)c1ccc(C)c(NC(=O)Cn2c(C)csc2=O)c1	26.8% (inactive)
CCS(=O)(=O)NCCc1ccc(OC)c(OC)c1	18.8% (inactive)
Cc1cccc(Nc2nc(NCCO)nc(N3CCCC3)n2)c1	-22.4% (inactive)
COc1ccc(CCNC(=O)COC(=O)c2cnc(Cl)c(Cl)c2)cc1	-24.9% (inactive)
COc1cccc(/C=C(/CC(=O)Nc2ccc(N3CCOCC3)cc2)c2nc3ccccc3s2)c1	18.2% (inactive)
Cc1cccc(NC(=O)c2cccc(S(=O)(=O)N3CCCC3)c2)n1	-8.96% (inactive)
COc1cccc(CNC(=O)c2nnn(CC(=O)Nc3cc(C)ccc3C)c2N)c1	5.26% (inactive)
C=CCOc1ccc(/C=C/C(=O)OC(C)C(=O)Nc2ccc(NC(C)=O)cc2)cc1 (stereo not drawn)	4.16% (inactive)
COc1ccccc1N1CCN(C(=O)c2c(-c3c(Cl)cccc3Cl)noc2C)CC1	15.5% (inactive)
O=C(NCc1ccncc1)c1cccc(NS(=O)(=O)c2ccc(F)c(F)c2)c1	-23.7% (inactive)
COc1cc(/C=N/NC(=O)Nc2ccccc2)ccc1OCCOc1ccccc1C	63.8% (active)
Cc1c(CN2CCC(CO)(CCOc3ccccc3)CC2)[nH]c2ccc(Cl)cc12	89.6% (active)
CCCCNC(=O)CSc1nc2n[nH]c(C)c2c(=N)n1-c1cccc(Cl)c1C	-6.85% (inactive)

Compound	inhibition
COc1ccccc1/C=N/Nc1nc(C)c(C(C)=O)s1	-49.5% (inactive)
C=CCN1C(=O)C(O)(CC(=O)c2ccc(Cl)cc2)c2ccccc21 (stereo not drawn)	4.99% (inactive)
O=C(Nc1cccnc1)c1noc2c1CCCCC2	3.42% (inactive)
Cc1cccc(NC(=O)c2nc[nH]c2C(=O)NCC(=O)OCc2ccccc2)c1	10.4% (inactive)
Cc1c(NC(=O)CSc2cccc3cccnc23)c(=O)n(-c2ccccc2)n1C	65.2% (active)
CCOC(=O)C1=C(C)N=c2s/c(=C\C(=O)OC)c(=O)n2C1c1ccc(OC)cc1 (stereo not drawn)	12.2% (inactive)
Cc1ccc(C(=O)/C=C/Nc2ccc(S(=O)(=O)Nc3onc(C)c3C)cc2)cc1	0.513% (inactive)
Cc1nnc(SC(C(=O)Nc2cc(Cl)cc(Cl)c2)c2ccccc2)[nH]c1=O (stereo not drawn)	-11% (inactive)
Cc1cc(NC(=O)COC(=O)/C=C/c2ccc(C)o2)no1	8.11% (inactive)
C[C@]12c3[nH]c4ccc(Cl)cc4c3CCN1C(=O)[C@@H](CC(=O)NCCCn1ccnc1)C[C@@H]2C(=O)N1CCOCC1	4.12% (inactive)
CC(=O)C(CC(=O)N1CCCC1)C(=O)Nc1ccc(Cl)cc1 (stereo not drawn)	-3.54% (inactive)
CC1CCN(C(=O)c2cc3nc(C4CC4)cc(C(F)(F)F)n3n2)CC1	0.061% (inactive)
Cc1c(C(=O)Nc2cccc(Cl)c2)cn2c(nc3ccccc32)c1C#N	60.3% (active)
COc1ccc(C2(CNC(=O)Cc3ccc(OC)c(OC)c3)CCCC2)cc1	10.1% (inactive)
CN1CCN(c2ccc(S(=O)(=O)N3CCCCC3)cc2NC(=O)Cc2ccccc2F)CC1	9.14% (inactive)
COc1ccc(S(=O)(=O)N2CCOCC2)cc1NC(=O)c1ccc(OCC(C)C)c(OC)c1	38.4% (inactive)
COc1ccc2cc1Oc1ccc(cc1)C[C@H]1c3cc(c(OC)cc3CCN1C)Oc1c(O)c(OC)cc3c1[C@H](C2)N(C)CC3	98.4% (active)
COc1ccc(C(=O)CCC(=O)Nc2cccnc2)c(OC)c1	9.02% (inactive)
CCOC(=O)c1ccc(NC(=O)c2c(NCc3ccccc3)[nH]c(=O)[nH]c2=O)cc1	73.2% (active)
O=C1c2ccccc2C2=Nc3ccccc3SC(c3ccccc3F)C12 (stereo not drawn)	65.3% (active)
COCCn1cnc2c1c(=O)n(Cc1ccc(Br)cc1)c(=O)n2Cc1ccccc1	31.5% (inactive)
